SMILES strings stand for the structures.

For this assay, the target named is RAF proto-oncogene serine/threonine-protein kinase (Homo sapiens) (UniProt P04049). Conditions: at 10 µM.
RAF proto-oncogene serine/threonine-protein kinase (Homo sapiens), sequence (P04049 whole entry): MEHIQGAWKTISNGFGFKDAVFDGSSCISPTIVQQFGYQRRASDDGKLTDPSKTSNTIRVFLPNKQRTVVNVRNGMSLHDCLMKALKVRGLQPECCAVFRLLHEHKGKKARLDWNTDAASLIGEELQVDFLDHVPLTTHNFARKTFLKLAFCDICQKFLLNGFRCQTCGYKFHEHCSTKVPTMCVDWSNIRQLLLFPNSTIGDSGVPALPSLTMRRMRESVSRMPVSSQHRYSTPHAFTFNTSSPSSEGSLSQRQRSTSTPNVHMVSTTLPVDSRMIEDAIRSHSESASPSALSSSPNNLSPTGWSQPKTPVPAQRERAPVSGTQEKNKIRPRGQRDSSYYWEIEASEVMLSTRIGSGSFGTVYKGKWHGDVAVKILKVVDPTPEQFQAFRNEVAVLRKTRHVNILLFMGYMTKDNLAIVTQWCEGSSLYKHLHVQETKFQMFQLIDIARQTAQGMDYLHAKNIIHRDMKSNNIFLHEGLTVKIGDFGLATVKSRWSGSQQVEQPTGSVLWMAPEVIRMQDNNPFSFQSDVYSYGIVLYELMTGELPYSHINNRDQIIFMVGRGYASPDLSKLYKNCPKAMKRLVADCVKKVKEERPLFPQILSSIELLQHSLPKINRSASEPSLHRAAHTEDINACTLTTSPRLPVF
A word on the residual activity: it is the signal under treatment as a percentage of the control signal. In the case of `COc1ccc(-c2cnc3c(-c4ccsc4)cnn3c2)cc1`, the residual activity stood at 97%.
With `Nc1n[nH]c2nc3ccccc3nc12` the figure was 69%.
With `O=C1NC(=O)C(c2cn(CCCn3ccnc3)c3ccccc23)=C1Nc1ccccc1` the figure was 71%; with `CSc1nc(-c2ccc(F)cc2)c(-c2ccnc(NC(C)c3ccccc3)c2)[nH]1` (configuration not stated), 65%.
Consider `O=c1c(-c2ccc(F)cc2)c(-c2ccncc2)[nH]n1-c1ccc(Cl)cc1`, for which the residual activity amounted to 6%.
For the compound `O=C(Nc1ccc(Cl)cc1)c1ccccc1NCc1ccncc1`, the residual activity was determined as 9%.
`COc1ccc(CNC(=O)Nc2ncc([N+](=O)[O-])s2)cc1`: the residual activity was 72%.
Take `O=C1Nc2ccccc2/C1=C\c1c(Cl)[nH]c2ccccc12`: the residual activity came to 41%.
With `CCCCc1c(-c2ccc(O)cc2)[nH]c2nccnc12`, the residual activity worked out at 71%.
Consider `CCN1/C(=C/C(C)=O)Sc2ccc(OC)cc21`, for which the residual activity was found to be 77%.
For the compound `Fc1ccc(-c2nc3n(c2-c2ccncc2)CCS3)cc1`, the residual activity worked out at 28%.
With `Cc1cc(C)c(/C=C2\C(=O)Nc3ccccc32)[nH]1` the figure was 103%; with `O=c1cc(N2CCOCC2)oc2c(-c3ccccc3)cccc12`, 69%.
Regarding `COc1cc2ncnc(Nc3cccc(Cl)c3)c2cc1OC`, the residual activity was determined as 72%.
As for `O=C1NC(=O)C(c2c[nH]c3ccccc23)=C1c1c[nH]c2ccccc12`, the residual activity was 57%.
Take `CC(C)c1nn(-c2c(Cl)cccc2Cl)c2nc(Cc3ccc(OCCO)cc3)[nH]c(=O)c12`: the residual activity turned out to be 76%.
`Nc1nccc(-c2c(-c3ccc(F)cc3)ncn2C2CCNCC2)n1`: the residual activity came out at 21%.
With `CC(C)N(CCC(=O)c1ccc2ccccc2c1)Cc1ccccc1`, the residual activity is 81%.
Regarding `O=C1Nc2ccc(Cl)cc2/C1=C/c1cc(Cl)c(O)c(Cl)c1`, the residual activity was -2%.
With `O=C1NC(=O)C(c2cn(CCCO)c3ncccc23)=C1c1cnccn1` the figure was 78%.
With `CCOc1nc(NC(=O)Cc2cc(OC)ccc2OC)cc(N)c1C#N`, the residual activity was determined as 80%.
For the compound `Nc1ncnc2[nH]nc(Nc3ccc(F)cc3)c12`, the residual activity worked out at 16%.

The values are drawn from ChEMBL document CHEMBL2218924, “A broad activity screen in support of a chemogenomic map for kinase signalling research and drug discovery” (Biochem J, 2013).
